Hits are enriched below; roughly 1.6% of the tested compounds scored in any of these assays.
NPSR antagonist: blocks cAMP signaling of the human neuropeptide S receptor. Q6W5P4. CHO-NPSR cells, cAMP TR-FRET, antagonist mode. Potency, µM (titrated, usually from 38.3 µM), hits mostly inhibitors. hit rate 1% among 220,000. AID 1461; further: nearly all actives have a fitted effect of over 50% in size
Target sequence (Q6W5P4 whole entry, looked up): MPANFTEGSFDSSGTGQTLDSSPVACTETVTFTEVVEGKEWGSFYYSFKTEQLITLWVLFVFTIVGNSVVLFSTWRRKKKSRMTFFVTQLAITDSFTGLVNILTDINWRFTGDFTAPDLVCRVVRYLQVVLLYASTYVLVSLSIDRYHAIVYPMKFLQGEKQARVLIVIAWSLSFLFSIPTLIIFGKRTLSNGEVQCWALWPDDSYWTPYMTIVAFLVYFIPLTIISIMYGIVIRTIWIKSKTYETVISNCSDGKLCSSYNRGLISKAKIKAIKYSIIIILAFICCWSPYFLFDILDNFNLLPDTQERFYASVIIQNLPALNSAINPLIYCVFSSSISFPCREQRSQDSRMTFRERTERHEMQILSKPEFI
LMNA splice mod: modulators of lamin A splicing; hit rate 0.01% among 200,000; AID 1487; Potency, µM (titrated, usually from 46.1 µM), hits mostly inhibitors; HeLa LMNA splicing GFP/RFP minigene ratio, 48 h; active means well fitted inhibition curve with a large enough effect in the signal ratio, with a control signal flat, not every such curve was filed as active; inconclusive means small, poorly fitted or top-dose-only effect, or effect the other way, or a change in a side signal; the % refers to the signal ratio
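S3 HeLa cells stably expressing lamin A-EGFP splicing minigene plus DsRed2, 600 cells/well, 48 h compound exposure at 37C. Laser-scanning cytometry; analysed as GFP (500-530 nm)/RFP (575-640 nm) total intensity ratio; 0.5% DMSO vehicle.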
HttQ103 aggreg: reduces HttQ103-GFP aggregates in PC12 cells. PC12 HttQ103-GFP aggregates, Acumen cytometry, 40 h. Potency, µM (titrated, usually from 46.1 µM), hits mostly inhibitors. hit rate 1.1% among 220,000. AID 1688; further: nearly all actives have a fitted effect of over 60% in size
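Ecdysone-promoter PC12 model expressing HTT exon 1 Q103 fused to GFP, induced by tebufenozide at 100 nM final. Compounds titrated; aggregates sized 1–25 µm scored on a 488 nm laser cytometer.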
HTT ATP protect: protects HTT-Q103 PC12 cells, measured by ATP; hit rate 0.14% among 230,000; PC12 HTT-Q103 induced, cytoprotection, ATP luminescence, 40 h; Potency, µM (doses to about 56.4 µM), usual class: activators; further: nearly all actives have a fitted effect of over 45% in size
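Quantitative HTS on tebufenozide-induced (100 nM) PC12 cells expressing HTTQ103 exon 1–GFP; compounds tested as a concentration series; survival measured via cellular ATP.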
IMPase inh: IMPase inhibition in cells; P97697; inhibition (IP1 accumulation), % at 46.1 µM; CHO-M1 cells, IP1 accumulation, HTRF TR-FRET ratio; 120,000 tested, under 10 active; AID 901; active means well fitted curve in the direction sought with a large enough effect in the signal ratio, not every such curve was filed as active; inconclusive means small, poorly fitted or top-dose-only effect, or a change in a side signal; inactive means no such curve, though single readings can be large or run the other way; the % refers to the signal ratio;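 further: cells stimulated with carbachol in lithium chloride buffer; higher means more IMPase inhibition seen as more IP1 and lower FRET ratio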
Target sequence (P97697 whole entry, looked up): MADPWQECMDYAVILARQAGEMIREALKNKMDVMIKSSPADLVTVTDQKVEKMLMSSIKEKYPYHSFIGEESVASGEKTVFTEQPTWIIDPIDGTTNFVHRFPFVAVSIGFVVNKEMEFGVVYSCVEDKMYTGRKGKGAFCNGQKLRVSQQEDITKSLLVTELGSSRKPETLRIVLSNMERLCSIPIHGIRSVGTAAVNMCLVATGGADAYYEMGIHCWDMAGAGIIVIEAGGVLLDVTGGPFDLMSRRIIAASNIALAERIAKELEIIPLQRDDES
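Seeded CHO-M1 cells were dosed with compound at up to 46 uM, stimulated with carbachol for 30 min, then lysed in IP-One detection reagents. Higher IP1 lowers the TR-FRET signal.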
IMPase Li cell: cell-permeable IMPase inhibitors with lithium potentiation; CHO-M1 cells, IP1 TR-FRET (IP-One), carbachol + lithium; Potency, µM (top dose mostly 59.4 µM), most hits filed as inhibitors; hit rate 0.35% among 210,000;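 further: IP1 builds up when IMPase is blocked and the TR-FRET signal falls; nearly all actives have a fitted effect of over 50% in size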
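CHO cells stably expressing M1 receptor (2000/well) were cultured 16–30 h, then exposed to compounds with a small lithium addition for 30 min at 37C. IP1 was measured by TR-FRET competition; AC50 from Hill fits.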
Hits are given with their value; [ ] = another dose, or the depositor's remark. Unless noted, the call rests on the fitted dose curve; in most records, active means well fitted curve in the direction sought with a large enough effect; inconclusive means small, poorly fitted or top-dose-only effect, or another doubt; inactive means no such curve, though single readings can be large; an effect the other way counts as inactive or inconclusive.

For c1ccc(-c2nc(-c3ccccc3)c(NC3CCCCC3)o2)cc1 the results were HTT ATP protect inactive and IMPase Li cell inactive.
O=C1c2ccccc2-n2c1nc1ccccc1c2=O was read as NPSR antagonist inactive, LMNA splice mod inconclusive, HttQ103 aggreg 11.2µM, HTT ATP protect inactive and IMPase Li cell inactive.
`COc1ccccc1N1CCN(C(c2cccs2)C(C)NC(=O)c2cccnc2)CC1` (stereo not given) gave NPSR antagonist inactive, LMNA splice mod inconclusive, HttQ103 aggreg inconclusive, HTT ATP protect 5.62µM and IMPase Li cell inactive.
For C=CCn1c(=O)n(CCOC)c(=O)c2sc3ccccc3c21 the results were NPSR antagonist inactive, LMNA splice mod inactive, HttQ103 aggreg 22µM, HTT ATP protect inactive[10 µM], IMPase inh inactive and IMPase Li cell inactive.
`CC1(C)Cc2ccccc2C(/C(=N\Nc2cccc(Cl)c2)C(N)=O)=N1` gave NPSR antagonist inconclusive, LMNA splice mod inconclusive, HttQ103 aggreg inconclusive, HTT ATP protect inactive[10 µM], IMPase inh inactive and IMPase Li cell inactive.
For COC(=O)/C=C\c1cc(O)ccc1O the results were HTT ATP protect inactive, IMPase inh inactive and IMPase Li cell inactive.
OC1(c2ccc(Cl)cc2)CN(c2ccccc2)C2=[N+]1CCS2 (stereo not given) was read as NPSR antagonist 10µM, HttQ103 aggreg inactive, HTT ATP protect inactive and IMPase Li cell inactive.
`CCCCNC(=S)Nc1cccc2cnccc12` gave NPSR antagonist inactive, LMNA splice mod inconclusive, HttQ103 aggreg inconclusive, HTT ATP protect inactive[10 µM] and IMPase inh inactive.
`COc1ccc(CC(=O)OCC(=O)NCc2ccc(Cl)cc2)cc1` gave NPSR antagonist inactive, HttQ103 aggreg inactive, HTT ATP protect inactive and IMPase Li cell inactive.
Screening COc1cc(C(=O)Oc2ccccc2/C=N/NC(=O)c2ccc(Cl)cc2Cl)cc(OC)c1OC returned NPSR antagonist inactive, LMNA splice mod inconclusive, HttQ103 aggreg 6.3µM, HTT ATP protect inactive[10 µM], IMPase inh inactive[1.84 µM] and IMPase Li cell inactive.
Screening CCOC(=O)C1CCCN(C(=O)C2CCN(S(=O)(=O)c3c(C)noc3/C=C/c3ccc(C)cc3)CC2)C1 (stereo not given) returned LMNA splice mod inactive.
For Cc1sc2ncnc(N3CCN(CCOc4ccc(Cl)cc4)CC3)c2c1C the results were NPSR antagonist inactive, LMNA splice mod inconclusive, HttQ103 aggreg 2µM, HTT ATP protect inactive, IMPase inh inactive and IMPase Li cell inactive.
O=C(CN1CCCC1)Nc1nnc(-c2cccs2)s1 was read as NPSR antagonist inactive, LMNA splice mod inactive, HttQ103 aggreg inactive, HTT ATP protect inactive[10 µM] and IMPase Li cell inactive.
Screening FC(F)(F)c1cc(NC(=S)N2c3ccccc3-n3cccc3[C@H]2c2cccnc2)cc(C(F)(F)F)c1 returned HTT ATP protect inactive[10 µM] and IMPase Li cell inactive.
Screening CC(=O)c1c(C)n(-c2ccccc2)c2ccc(O)cc12 returned NPSR antagonist inactive, LMNA splice mod inconclusive, HttQ103 aggreg 10µM, HTT ATP protect inactive, IMPase inh inactive and IMPase Li cell inactive.
Screening COc1ccc(CCN2C(=O)C3C4C=CC(C3C2=O)C2C(=O)N(CCc3ccc(OC)c(OC)c3)C(=O)C42)cc1OC (stereo not given) returned NPSR antagonist inactive, LMNA splice mod inconclusive, HttQ103 aggreg 10µM, HTT ATP protect inactive[10 µM], IMPase inh inactive and IMPase Li cell inactive.
CC(=O)c1ccc(N/N=C(/C(N)=O)C2=NC(C)(C)Cc3ccccc32)cc1 was read as NPSR antagonist inactive, LMNA splice mod inconclusive, HttQ103 aggreg 11.2µM, HTT ATP protect inactive[10 µM] and IMPase Li cell inactive.
`CN(C)c1ccc(-c2nc3ccccn3c2/N=C/c2ccc(Br)cc2)cc1` gave NPSR antagonist 10µM, LMNA splice mod inconclusive, HttQ103 aggreg inactive, HTT ATP protect inactive[10 µM] and IMPase Li cell inactive.
Screening O=C(CSc1nc(-c2ccco2)cc(C(F)(F)F)n1)Nc1ccccc1C(F)(F)F returned NPSR antagonist inactive, LMNA splice mod inactive, HttQ103 aggreg inconclusive, HTT ATP protect 3.16µM, IMPase inh inactive and IMPase Li cell inactive.
Screening O=C(NNC(=S)NC1CCCCC1)c1ccccc1O returned NPSR antagonist inactive, LMNA splice mod inconclusive, HttQ103 aggreg 10µM, HTT ATP protect inactive and IMPase Li cell inactive.
`Cc1ccc(CNC(=O)C2CCCN(S(=O)(=O)c3cccnc3)C2)cc1` (stereo not given) gave NPSR antagonist inactive, LMNA splice mod inactive, HttQ103 aggreg inactive, HTT ATP protect inactive, IMPase inh inactive and IMPase Li cell inactive.
O=[N+]([O-])c1ccc(/C=N/N=C/c2ccc([N+](=O)[O-])o2)o1 was read as NPSR antagonist 5.01µM, LMNA splice mod inconclusive, HttQ103 aggreg inactive[9.22 µM], HTT ATP protect inactive and IMPase Li cell inactive.
For COc1ccccc1OCCOc1ccc(/C=C2/C(=N)N3OC(C)=CC3=NC2=O)cc1OC the results were NPSR antagonist inactive, LMNA splice mod inactive, HttQ103 aggreg inactive, HTT ATP protect inactive, IMPase inh inactive and IMPase Li cell inactive.
COc1cc(C2CC(=O)NC3=C2C(=O)CC(C)(C)C3)ccc1O (stereo not given) was read as NPSR antagonist inactive, LMNA splice mod inconclusive, HttQ103 aggreg inconclusive, HTT ATP protect inconclusive, IMPase inh inactive and IMPase Li cell inactive.
Screening Nc1cc(S(N)(=O)=O)ccc1SSc1ccc(S(N)(=O)=O)cc1N returned HTT ATP protect inactive[10 µM] and IMPase Li cell inactive.
`CCc1ccc(-c2csc(-c3cc4cc(Br)ccc4oc3=O)n2)cc1` gave LMNA splice mod inactive.
Cc1oc2c(c1C(=O)N1CCC(C)CC1)C(=O)c1ccccc1C2=O was read as NPSR antagonist inactive, LMNA splice mod inconclusive, HttQ103 aggreg 7.1µM and IMPase Li cell inactive.
For COC(=O)[C@H]1[C@@H]2C[C@H]3c4[nH]c5ccccc5c4CCN3C[C@@H]2CC[C@@H]1O the results were HTT ATP protect inactive.
`COCCn1nc2cc(C(=O)NCc3cc(C(F)(F)F)cc(C(F)(F)F)c3)ccc2c1OC` gave NPSR antagonist inactive, LMNA splice mod inactive, HttQ103 aggreg inactive, HTT ATP protect 0.71µM, IMPase inh inactive and IMPase Li cell inactive.

Screening results from PubChem BioAssay.
